Compound activity as filed in PubChem.
DSG3 Ab inh = inhibitors of pemphigus antibody binding to DSG3, primary screen, biochemical, bead-based, flow cytometry, scFv-GFP. 0.48% of 310,000 active. binding (percent of control), % at 10 µM. AID 588358, 2011. Desmoglein-3 (Homo sapiens), P32926. DSG3-coupled beads, scFv-anti-DSG3-GFP binding; active compounds read low;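 active = binding more than 3 SD below its plate's average and above zero; inconclusive = below that plate limit but binding exactly zero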;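 also: hits lower antibody fragment binding to DSG3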
AGP1-GFP MLPCN = modulators of AGP1-GFP expression in yeast TOR pathway, primary screen, cell-based, multiplex flow cytometry, S. cerevisiae, MLPCN library | 3 h; GFP as percent of DMSO wells | GFP response vs DMSO, % at 10 µM | 0.02% of 320,000 active;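 active = GFP response relative to DMSO above a set limit, near screen average plus 3 SD, cut at about 150% in these data; inconclusive = fewer than 70 cells counted for the yeast strain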;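 also: median GFP channel fluorescence of the gated AGP1 strain per well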
MEP2 TOR yeast = modulators of MEP2-GFP levels in yeast, primary screen, S. cerevisiae, multiplex flow cytometry, MLPCN library; GFP response vs DMSO, % at 10 µM; 0.51% of 330,000 active; S. cerevisiae MEP2-GFP strain, 3 h; 100% = DMSO control level; AID 2016, 2009;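 active = GFP response versus DMSO above a set limit, roughly screen mean plus 3 SD, cut at about 180% in these data; inconclusive = fewer than 70 cells counted for a yeast strain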;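 also: median GFP fluorescence of the barcode-gated MEP2-GFP cells per well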
CIT2 TOR yeast = modulators of CIT2-GFP expression in yeast, primary screen, S. cerevisiae, GFP fusion, multiplex flow cytometry, MLPCN library. S. cerevisiae CIT2-GFP strain, 3 h; 100 means same as DMSO wells. AID 2029, 2009. GFP response vs DMSO, % at 10 µM. 0.065% of 320,000 active;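 active = GFP response relative to DMSO above a set limit, near the screen mean plus 3 SD, cut at about 150% in these data; inconclusive = Fewer than 70 cells measured for a yeast strain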;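 also: ratio of well median GFP fluorescence to mean of DMSO wells on the plate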
LAP4 TOR yeast = modulators of LAP4-GFP expression in yeast, primary screen, S. cerevisiae, multiplex flow cytometry, MLPCN library. 3 h; median GFP as percent of DMSO wells. GFP response vs DMSO, % at 10 µM. 0.34% of 320,000 active. AID 2023, 2009;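 active = GFP response vs DMSO above a set limit, about the screen mean plus 3 SD, cut at about 150% in these data; inconclusive = under 70 cell events counted for the yeast strain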
RPL19A TOR yeast = RPL19A-GFP expression modulators in yeast, primary screen, cell-based, S. cerevisiae, multiplex flow cytometry, MLPCN; S. cerevisiae RPL19A-GFP strain, 3 h; active compounds read low; percent response vs DMSO, % at 10 µM; 0.3% of 330,000 active; AID 2025, 2009;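 active = percent response vs DMSO below 50%; inconclusive = fewer than 70 events counted for the yeast strain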;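 also: median channel GFP fluorescence of the barcoded RPL19A-GFP strain; ratio of sample median GFP to plate DMSO average so 100% = DMSO; lower means less RPL19A-GFP as with rapamycin TOR inhibition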
* marks the source's active call; other numbers are inactive results; ? = inconclusive; nt = not tested or not shown; + = active, no number; [ ] = dose if it differs, or a comment. Hits are enriched below; roughly 1.2% of the tested compounds scored in any of these assays.

SMILES	DSG3 Ab inh	AGP1-GFP MLPCN	MEP2 TOR yeast	CIT2 TOR yeast	LAP4 TOR yeast	RPL19A TOR yeast
O=C(Nc1ccccc1Oc1ccccc1)c1cnccn1	95.9	90.3	94.3	106.5	83.8	95.9
Cc1cc(O)c(C(C)C)cc1NS(=O)(=O)c1ccccc1	?	19.9	182.3*[may fluoresce violet]	?	103.5	45.9*[may fluoresce violet]
Oc1c(Cl)c(Cl)c2ncccc2c1Cl	94.4	nt	nt	nt	nt	nt
CC(C)CN(C(=O)Cn1ccccc1=O)C1CCS(=O)(=O)C1 (configuration not stated)	107.9	99.9	95.0	103.6	99.5	102.0
COc1ccc(C(=O)Nn2c(C)nc3ccccc3c2=O)cc1Br	72.4*	95.6	94.3	101.8	90.2	92.8
Cc1ccccc1OCC(=O)NCCCNC(=O)c1ccco1	nt	103.6	96.6	103.0	90.8	98.5
O=C(CSCc1ccc(Cl)cc1)N1CCOCC1	108.3	102.5	98.6	101.6	92.7	101.1
O=C1C2=C(NC(=S)NC2c2ccc(Cl)cc2)NC(c2ccc(Cl)cc2)N1c1ccc(Cl)cc1 (configuration not stated)	nt	?	391.2*[may fluoresce violet]	?	?	55.9
CCN1/C(=C/c2ccc3cc(C)ccc3[n+]2CC)Sc2cc(C)ccc21	110.8	nt	nt	nt	nt	nt
CCOC(=O)c1ccc(-c2nnc(-c3ccc(Cl)cc3Cl)o2)cc1	92.9*	105.5	106.2	107.4	103.0	104.8
CCOC(=O)C(=O)c1cn(C2OCC(OC(C)=O)C(OC(C)=O)C2OC(C)=O)c2ccccc12 (configuration not stated)	90.7	20.1	174.1	?	92.1	42.9*[may fluoresce violet]
CC1CN(S(=O)(=O)c2ccc(C(=O)Nc3ccccc3F)cc2)CC(C)O1 (configuration not stated)	98.1	97.2	102.3	99.3	103.3	98.4
O=C(NCCCSc1ccccc1)c1cc(Cl)ccc1O	111.5	81.8	113.5	108.3	162.1*	110.1
C=CCn1c(=O)[nH]c(=O)c2c(N)c(C(=O)c3ccc(OC)cc3)sc21	103.5	nt	nt	nt	nt	nt
O=C1C=CC(=O)c2c(O)c(CO)c(CO)c(O)c21	25.2*	nt	nt	nt	nt	nt
O=C(O)c1cccc2cccc(-c3c4ccc(=O)c(O)c-4oc4c(O)c(O)ccc34)c12	13.4*	nt	nt	nt	nt	nt
O=C(O)c1cccc(C(=O)c2cccc3ccccc23)c1	108.6	nt	94.4	nt	nt	99.8
COc1ccc(CSCC(=O)N/N=C/c2ccccc2O)cc1	53.2*	105.0	101.1	100.6	112.5	103.5
Cc1ccc(NC(=O)c2cc(NC(=O)c3ccco3)ccc2N2CCCCC2)cc1	108.8	?	371.2*[may fluoresce violet]	?	89.5	27.2*[may fluoresce violet]
COc1cccc(CN(C)C(=O)C23CC4CC(CC(C4)C2)C3)c1	101.0	96.0	91.2	94.6	107.7	96.7
Cc1cc(C)c(NC(=O)COc2nc3ccccc3nc2C)c(C)c1	101.6	100.2	99.4	91.5	98.9	107.7
COc1ccc(/C=C/c2nc(S(=O)(=O)c3ccccc3)c(N(C)C)o2)cc1	nt	97.7	104.2	89.7	110.0	101.2
Cc1cc2ccccc2n1CCNC(=O)c1ccc(S(=O)(=O)N2CCOCC2)cc1	82.7*	109.8	102.2	96.9	100.3	100.1
Fc1ccccc1-c1nc(NCCCN2CCOCC2)c2ccccc2n1	97.1	97.8	207.6*	102.6	111.0	101.6
CCN(CC)S(=O)(=O)c1ccc(N2CCCC2)c(NC(=O)CSCc2c(C)noc2C)c1	105.3	nt	nt	nt	nt	nt
SMILES	DSG3 Ab inh	AGP1-GFP MLPCN	MEP2 TOR yeast	CIT2 TOR yeast	LAP4 TOR yeast	RPL19A TOR yeast
COc1ccc(-c2noc(CCC(=O)NC3CCCCCC3)n2)cc1OC	82.5*	nt	nt	nt	nt	nt
CCCN(CCC)CCNC(=O)C1CC(=O)N(c2ccc(OC)cc2)C1c1ccc(OC)cc1 (configuration not stated)	nt	110.1	103.8	103.0	107.5	97.6
O=C(Nc1ccc(-c2cn3c(n2)SCC3)cc1)c1ccc2c(c1)OCO2	82.8*	107.7	111.4	113.4	108.0	103.2
O=C1OC2(c3ccccc31)c1cc(I)c(O)c(I)c1Oc1c2cc(I)c(O)c1I	nt	89.5	256.6*	168.7*	243.4*	119.0
COc1ccc(NC(=O)c2cc(C)nn2-c2ccccc2)cc1	98.4	93.2	93.3	102.5	95.6	91.0
O=C(O)CNC(=O)c1ccc(OC(F)F)cc1	95.4	99.8	99.8	100.3	96.9	99.7
COCC(C)NC(=O)Cc1ccc(F)cc1 (configuration not stated)	nt	94.6	99.3	91.3	93.0	95.0
C=CCOc1ccc(/C(O)=C2/C(=O)C(=O)N(CCCN3CCOCC3)C2c2ccccc2)cc1 (configuration not stated)	94.2	?	315.5*[may fluoresce violet]	?	88.5	29.2*[may fluoresce violet]
CS(=O)(=O)c1ccccc1C(=O)NCCC(c1ccccc1)c1ccccc1	44.8*	104.6	102.0	105.1	99.6	103.2
CCOC(=O)c1cn(-c2ccc([N+](=O)[O-])cc2)c2cc(Cl)c([N+](=O)[O-])cc2c1=O	61.8*	97.2	88.3	108.3	82.2	103.1
COc1ccc(C(=O)n2ncc(C#N)c2N)cc1	101.7	nt	nt	nt	nt	nt
Cc1ccc(SCC(=O)Nc2cc(S(=O)(=O)N3CCCCC3)ccc2C)cc1	91.8	96.7	103.9	91.8	94.4	95.6
Cc1cc2ccccc2n1CCNC(=O)COc1ccccc1	65.3*	94.9	95.7	94.3	102.2	94.8
O=C(NCCc1ccccc1)C(c1ccccc1)N(C(=O)c1csnn1)C1CC1 (configuration not stated)	99.7	107.9	110.2	103.3	109.7	102.3
O=C(CN1C(=O)/C(=C/c2ccco2)SC1=S)NC1CCS(=O)(=O)C1 (configuration not stated)	-6.6*	98.8	110.6	105.2	96.5	98.2
